In a collection of fitness landscapes (doi:10.1016/j.celrep.2020.107928):
The full ranking holds about 81,000 sequences; the median of “one-hybrid fitness for binding parS DNA” is about -0.17, and the highest 2% start at about 0.51. Only a selection was taken, and the highest values are over-represented in it overall.

B1: Caulobacter ParB omega fusion; a variant is named by its letters at X, in order, B8GW30 (parent)
chain: MESVVVGEPGMSEGRRGLGRGLSALLGEVDAAPAQAPGEQLGGSREAPIEILQRNPDQPRRTFREEDLEDLSNSIREKGVLQPILVRPSPDTAGEYQIVAGERAWRAAQRAGLKTVPIMVRELDDLAVLEIGIIENVQRADLNVLEEALSYKVLMEKFERTQENIAQTIGKSXSHVANXMRLLXLPDEVQSYLVSGELTAXHARAIAAAADPVALAKQIIEGGLSVRETEALARKAPNLSAGKSKGGRPPRVKDTDTQALESDLSSVLGLDVSIDHRGSTGTLTITYATLEQLDDLCNRLTRGI

Variants of: B1
Test: one-hybrid fitness for binding parS DNA (scaled: cognate 1, non-cognate 0); higher = stronger binding
Conditions: with parS DNA site
How it was run: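 Fitness here means the log change in variant-to-wild-type read ratio between plasmids sequenced before and after selection. That scale was set so cognate equals 1 and non-cognate equals 0. The selection was a bacterial one-hybrid screen of Caulobacter ParB libraries, four specificity codons randomised, in E. coli USO carrying a HIS3 reporter with the site 19 bp from the promoter, grown 48 hours at 37°C on M9-minus-histidine with 0.1 mM IPTG and 5 mM 3-AT.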

Variant	one-hybrid fitness for binding parS DNA
WWDC	≤ 0.2
RWHK	≤ 0.2
RQFT	0.759
RQFR	≤ 0.2
RQAT	0.884
RQAN	0.419
RQAD	≤ 0.2
RQFQ	≤ 0.2
MIFS	≤ 0.2
SNTE	≤ 0.2
YHPR	≤ 0.2
RCGL	≤ 0.2
LEEV	≤ 0.2
SVPL	≤ 0.2
GMVS	≤ 0.2
QIKS	≤ 0.2
RMWN	0.43
RMWT	0.904
RCWT	0.908
RSWT	0.756
RMWH	0.231
RDWT	≤ 0.2
RGWT	0.388
REWT	≤ 0.2

Variant	one-hybrid fitness for binding parS DNA
RPWT	≤ 0.2
TNVG	≤ 0.2
AFWR	≤ 0.2
TISC	≤ 0.2
RCEF	≤ 0.2
RCFS	1.03
RCFD	≤ 0.2
RSFD	≤ 0.2
RSFP	≤ 0.2
RSFS	1.01
RPFS	≤ 0.2
QAPG	≤ 0.2
YKDR	≤ 0.2
IDIG	≤ 0.2
RRGG	0.698
RRGF	≤ 0.2
RRSG	0.711
RRSY	0.46
RRCG	0.758
RRYR	≤ 0.2
RRYG	0.769
RRCR	≤ 0.2
RRYK	≤ 0.2
RRCN	0.452

Variant	one-hybrid fitness for binding parS DNA
DRSG	≤ 0.2
RRGY	0.361
QRNI	≤ 0.2
RLLW	0.241
FRGV	≤ 0.2
TALQ	≤ 0.2
TKKR	≤ 0.2
PENA	≤ 0.2
HIPD	≤ 0.2
EYSL	≤ 0.2
DRDG	≤ 0.2
NRRG	≤ 0.2
NRNG	≤ 0.2
RRQG	0.727
RRQQ	≤ 0.2
RRNG	0.704
RRRG	0.706
RRQY	0.441
RRNE	≤ 0.2
DRRG	≤ 0.2
RRDG	0.888
YVYG	≤ 0.2
RGYW	≤ 0.2
HTNV	≤ 0.2

Variant	one-hybrid fitness for binding parS DNA
TDNV	≤ 0.2
ASRA	≤ 0.2
KASS	≤ 0.2
EPDT	≤ 0.2
GAHV	≤ 0.2
SLDA	≤ 0.2
LSDS	≤ 0.2
IIGF	≤ 0.2
RRLK	≤ 0.2
RRLG	0.794
RRHG	0.72
RRLR	≤ 0.2
RRHM	0.424
RRHY	0.446
PSWH	≤ 0.2
LPFA	0.253
KMLG	≤ 0.2
FRSR	≤ 0.2
LSWR	≤ 0.2
TGKS	≤ 0.2
LTAC	≤ 0.2
RKSQ	≤ 0.2
RKNT	0.723
RKST	0.749

Variant	one-hybrid fitness for binding parS DNA
RKWH	≤ 0.2
RKNK	≤ 0.2
RKSF	≤ 0.2
RKCT	0.803
RKWP	≤ 0.2
RKCY	0.369
RKNM	0.234
RKCK	≤ 0.2
RKWT	0.759
AHCT	≤ 0.2
SYTS	≤ 0.2
LAQL	≤ 0.2
LSDG	≤ 0.2
ISTA	≤ 0.2
MTHL	≤ 0.2
CYFG	≤ 0.2
RKYF	≤ 0.2
RKHH	≤ 0.2
RKHP	≤ 0.2
RKLH	0.223
RKYK	≤ 0.2
RKIY	0.352
RKPT	0.412
RKLT	0.856

Variant	one-hybrid fitness for binding parS DNA
RKYT	0.868
RKIT	0.675
RKLN	0.351
RKHT	0.756
YKNL	≤ 0.2
VDMS	≤ 0.2
HRNI	≤ 0.2
NWKR	≤ 0.2
FKRH	≤ 0.2
TTLP	≤ 0.2
LGQS	≤ 0.2
DPGV	≤ 0.2
ITRV	≤ 0.2
WNTN	≤ 0.2
RKGT	0.764
RKRR	≤ 0.2
RKRT	0.658
RKGQ	≤ 0.2
RKDT	0.832
RKRQ	≤ 0.2
RKQP	≤ 0.2
RKGM	0.262
RKDK	≤ 0.2
RKQH	≤ 0.2

Variant	one-hybrid fitness for binding parS DNA
RKDY	0.38
RKQT	0.729
TDGD	≤ 0.2
RCPL	≤ 0.2
WHLG	≤ 0.2
CRRN	≤ 0.2
ITGW	≤ 0.2
RLNE	≤ 0.2
RLNC	0.94
RLDF	0.229
RLNK	≤ 0.2
RLDQ	≤ 0.2
RLDC	0.938
TYDG	≤ 0.2
RNWF	≤ 0.2
RNWY	0.275
RNRT	0.786
RNSM	0.238
RNYT	0.66
RNIT	0.427
RNSY	0.399
RNPT	0.307
RNWT	0.535
RNRM	0.345

Variant	one-hybrid fitness for binding parS DNA
RNRR	≤ 0.2
RNST	0.746
QFRW	≤ 0.2
LVVI	≤ 0.2
PETN	≤ 0.2
YEDL	≤ 0.2
KWKD	≤ 0.2
VTLP	≤ 0.2
HAAI	≤ 0.2
PKVP	≤ 0.2
RNGY	0.306
RNHD	≤ 0.2
RNGR	≤ 0.2
RNQT	0.74
RNLT	0.683
RNLP	≤ 0.2
RNQR	≤ 0.2
RNHN	0.346
RNQM	0.228
RNHT	0.723
RNLH	≤ 0.2
RNGT	0.696
QRGN	≤ 0.2
GVHD	≤ 0.2

Variant	one-hybrid fitness for binding parS DNA
VTSQ	≤ 0.2
MGWS	≤ 0.2
QCRG	≤ 0.2
QHQC	≤ 0.2
LAPW	≤ 0.2
HMRI	≤ 0.2
VDML	≤ 0.2
HQSC	≤ 0.2
DSFI	≤ 0.2
LCFF	≤ 0.2
ETSR	≤ 0.2
RNCM	≤ 0.2
RNCT	0.612
RNCQ	≤ 0.2
QRCF	≤ 0.2
DGSS	≤ 0.2
YRDA	≤ 0.2
AKTQ	≤ 0.2
RRIC	0.71
RRIY	0.332
RRPC	0.796
RRIQ	≤ 0.2
RRPM	0.215
SLCD	≤ 0.2

Variant	one-hybrid fitness for binding parS DNA
HGNW	≤ 0.2
EVCS	≤ 0.2
LNAY	≤ 0.2
AANM	≤ 0.2
ILWI	≤ 0.2
ALYC	≤ 0.2
DAAA	≤ 0.2
RAAA	0.592
NAAA	≤ 0.2
RAFA	0.624
NQKR	≤ 0.2
LMTS	≤ 0.2
GGWG	≤ 0.2
HSNS	≤ 0.2
QTKP	≤ 0.2
RHFR	≤ 0.2
RHAC	0.933
RHAR	≤ 0.2
RHFK	≤ 0.2
RHAF	≤ 0.2
RHFC	0.799
QLSE	≤ 0.2
TNGD	≤ 0.2
RMKA	0.735

Variant	one-hybrid fitness for binding parS DNA
RMVA	0.611
DMVA	≤ 0.2
EGMC	≤ 0.2
HPGG	≤ 0.2
CLLW	≤ 0.2
RPDT	≤ 0.2
RCDT	0.813
RSDM	≤ 0.2
RSNP	≤ 0.2
RSDT	0.696
RSNT	0.911
RCYT	0.963
REYT	≤ 0.2
RDDT	≤ 0.2
RSNN	0.445
REDT	≤ 0.2
RPYT	≤ 0.2
SYNF	≤ 0.2
QNNL	≤ 0.2
QNNR	≤ 0.2
VNTR	≤ 0.2
TLTC	≤ 0.2
VASF	≤ 0.2
ARLY	≤ 0.2

Variant	one-hybrid fitness for binding parS DNA
RERT	0.216
RSRT	0.832
RPNT	≤ 0.2
RDYT	≤ 0.2
RCNT	0.879
RENT	≤ 0.2
RSRH	0.232
RSRP	≤ 0.2
RPRT	≤ 0.2
RSYT	0.846
RCRT	0.818
SLNY	≤ 0.2
EHPE	≤ 0.2
LPKC	≤ 0.2
QHRW	≤ 0.2
TTHM	≤ 0.2
QPTM	≤ 0.2
YDPM	≤ 0.2
GMKG	≤ 0.2
RWFN	≤ 0.2
RWAS	0.876
RWFY	≤ 0.2
RWFS	0.691
RWAD	≤ 0.2

Variant	one-hybrid fitness for binding parS DNA
RWAN	0.26
GDED	≤ 0.2
SDVG	≤ 0.2
RRHA	0.693
RRQA	0.699
RRGA	0.749
NRSA	≤ 0.2
DRQA	≤ 0.2
RRSA	0.693
NRGA	≤ 0.2
NRHA	≤ 0.2
NRQA	≤ 0.2
DRHA	≤ 0.2
DRSA	≤ 0.2
RGGA	0.285
GDYT	≤ 0.2
HYRC	≤ 0.2
YDLT	≤ 0.2
